# Measurements: the supplement of paper PMC6555819
# Tests used:
# Test in all cases: PBM binding z-score (relative to random genomic background probes); higher = stronger binding; sequences stand for … in GC…GCGATTGACAGCGTAGAATGAAGG
# [1] = test system: FXR:RXRa (NR concentration 270 nM, RXRa partner concentration 90 nM)
# In short: (§1)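 Custom Agilent 4×180K protein-binding microarrays carried double-stranded probes. Their 34-nt variable regions held direct-repeat seeds, single-nucleotide variants, half-site ablations and random human genomic background sequences. Arrays were incubated 1 h with ligand-free nuclear receptor dimers in PBS pH 7.4, 2% milk, 0.02% Triton X-100, 1 mM DTT, 0.2 mg/mL BSA and 0.4 mg/ml salmon testes DNA. Antibodies against each partner (one per run) detected binding, and scanned fluorescence was regression-normalized. Binding z-scores use random background probes as reference.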
# [2] = test system: LXRa:RXRa (NR concentration 270 nM, RXRa partner concentration 90 nM)
# In short: as §1
# [3] = test system: LXRa homodimer (NR concentration 270 nM)
# In short: as §1
# [4] = test system: LXRb:RXRa (NR concentration 270 nM, RXRa partner concentration 90 nM)
# In short: as §1
# [5] = test system: LXRb homodimer (NR concentration 270 nM)
# In short: as §1
# [6] = test system: PPARa:RXRa (NR concentration 270 nM, RXRa partner concentration 90 nM)
# In short: as §1
# [7] = test system: PPARg:RXRa (NR concentration 180 nM, RXRa partner concentration 90 nM)
# In short: as §1
# [8] = test system: PPARg:RXRa 270nM:90nM, anti-RXR (NR concentration 270 nM, RXRa partner concentration 90 nM)
# In short: as §1
# [9] = test system: PPARg:RXRa 30nM:10nM, anti-RXR (NR concentration 30 nM, RXRa partner concentration 10 nM)
# In short: as §1
# [10] = test system: PPARg:RXRa 90nM:30nM, anti-RXR (NR concentration 90 nM, RXRa partner concentration 30 nM)
# In short: as §1
# [11] = test system: PPARg:RXRa DBDmut IVT, anti-RXR (DBD mutation: RXRa K156A/R161A, NR concentration 270 nM, RXRa partner concentration 90 nM)
# In short: as §1
# [12] = test system: PPARg:RXRa IVT, anti-PPARg (NR concentration 270 nM, RXRa partner concentration 90 nM)
# In short: as §1
# [13] = test system: PPARg DBDmut:RXRa IVT, anti-PPARg (DBD mutation: PPARg1 K132A/R137A, NR concentration 270 nM, RXRa partner concentration 90 nM)
# In short: as §1
# [14] = test system: PPARg DBDmut IVT, anti-PPARg (DBD mutation: PPARg1 K132A/R137A, NR concentration 270 nM)
# In short: as §1
# [15] = test system: PPARg homodimer (NR concentration 180 nM)
# In short: as §1
# [16] = test system: PXR:RXRa (NR concentration 270 nM, RXRa partner concentration 90 nM)
# In short: as §1
# [17] = test system: PXR homodimer (NR concentration 270 nM)
# In short: as §1
# [18] = test system: RARa:RXR (NR concentration 270 nM, RXRa partner concentration 90 nM)
# In short: as §1
# [19] = test system: RARa homodimer (NR concentration 270 nM)
# In short: as §1
# [20] = test system: RARb:RXRa (NR concentration 270 nM, RXRa partner concentration 90 nM)
# In short: as §1
Sequence,PBM binding z-score [1],PBM binding z-score [2],PBM binding z-score [3],PBM binding z-score [4],PBM binding z-score [5],PBM binding z-score [6],PBM binding z-score [7],PBM binding z-score [8],PBM binding z-score [9],PBM binding z-score [10],PBM binding z-score [11],PBM binding z-score [12],PBM binding z-score [13],PBM binding z-score [14],PBM binding z-score [15],PBM binding z-score [16],PBM binding z-score [17],PBM binding z-score [18],PBM binding z-score [19],PBM binding z-score [20]
TCAGATAGGTAATACAGGTGAAAGTCGGCATCTA,0.862,1.41,0.032,0.889,0.0501,1.72,0.936,2.37,4.15,3.25,2.72,1.82,0.894,0.382,0.675,0.557,0.387,0.619,1.19,0.567
TAGCCTAGGTCGGATCGGGCCAGTATACGCTATA,-0.358,-0.506,-0.432,-0.741,-0.754,-0.324,0.0462,-0.371,-0.755,-0.538,-0.693,-0.327,-0.89,-0.506,-1.19,-0.228,-0.533,0.382,-0.683,0.204
TCGTATAGGTAATACAGGTGAAAGTCGGCATCTA,0.718,1.21,0.63,0.967,-0.231,1.75,0.665,1.96,2.76,2.39,2.32,2.24,0.787,1.03,0.975,0.742,0.293,0.746,1.16,0.691
ACAGACAGGTGATGAACGTAACTCAGGCTATCAT,-0.0915,-0.174,0.0611,-0.231,-0.49,-0.156,0.922,-0.0111,0.477,-0.194,-0.0291,0.144,0.839,0.504,-0.201,-0.104,0.276,-0.047,0.235,-0.0365
TCTTGTATATCAAGCAGGTTAAGAAAGCCTGAGT,0.234,0.335,0.0276,0.678,0.189,0.992,-0.217,1.47,2.86,1.86,1.41,0.503,0.561,1.48,0.514,0.624,0.331,0.805,0.189,0.615
AATACAGGGTCACTAGGCCATAGTAGGTACGAAT,5.83,4.98,1.02,4,0.913,6.01,8.68,6.76,3.65,5.88,4.35,6.47,2.07,1.76,2.21,3.31,0.565,4.46,0.595,4.11
GGAGCGAGGGCAAGTTGATAGCAGAGTTTGATGG,0.394,0.0427,-0.544,0.219,-0.594,0.728,0.238,0.276,-0.604,-0.121,0.723,0.346,-0.895,-0.911,0.261,0.533,0.345,0.395,-0.343,2.56
TCTTGTAGATCAACAGGAGGTTGAGAAAGATCGA,-0.0264,-0.201,-0.188,-0.211,-0.144,0.467,-0.1,1.33,2.81,2.24,1.36,0.267,0.852,-0.116,-0.716,0.0835,-0.557,0.0993,-0.378,-0.147
